Compound activity (PubChem)
MsrA inhibitor: bovine MsrA inhibition | purified bovine MsrA, absorbance read-out | inhibition, % at 15.5 µM | 360,000 compounds, 0.75% hits | AID 651718; in the data active means inhibition above about 4.5%;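 further: 0% = vehicle wells with enzyme and 100% = reference inhibitor wells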
PKA-R2B act: activators of human PKA-R2B complex; activation, % at 11.4 µM; PKA-R2B holoenzyme dissociation, Cy5-IP20 fluorescence polarization; R2B truncated from residue 108, S112A mutant; 0% DMSO only, 100% 113 µM cGMP; 340,000 compounds, 0.079% hits;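 active means activation above a cutoff set at the mean over all compounds plus 3 SD, cut at about 18% in these data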;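 further: higher means more holoenzyme dissociation and a rise in polarization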
Target sequence (P31323 whole entry, looked up, other chains not shown, the tested form may be a part): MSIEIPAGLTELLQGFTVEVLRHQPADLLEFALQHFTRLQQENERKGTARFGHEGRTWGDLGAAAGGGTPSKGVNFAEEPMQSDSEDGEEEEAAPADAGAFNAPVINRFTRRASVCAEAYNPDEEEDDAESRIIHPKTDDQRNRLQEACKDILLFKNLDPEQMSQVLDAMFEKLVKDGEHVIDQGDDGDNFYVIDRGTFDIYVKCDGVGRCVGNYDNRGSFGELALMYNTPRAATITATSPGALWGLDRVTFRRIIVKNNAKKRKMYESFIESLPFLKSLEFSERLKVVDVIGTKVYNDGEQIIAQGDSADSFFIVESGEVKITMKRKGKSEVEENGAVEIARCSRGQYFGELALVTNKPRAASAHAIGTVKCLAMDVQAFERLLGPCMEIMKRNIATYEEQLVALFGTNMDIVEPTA
bovine MsrA act: bovine methionine sulfoxide reductase A activation; activation, % at 10.6 µM; purified bovine MsrA, absorbance read-out; 360,000 compounds, 0.3% hits; AID 602163; in the data active means activation above about 7.5%;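 further: 0% = vehicle and 100% = reference activator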
PKA-R1A activ: PKA-R1A complex activation. P00514+P68181. PKA-R1A dissociation, Cy5-IP20 fluorescence polarization; scaled: DMSO 0%, 113 µM cGMP 100%. activation, % at 11.4 µM. 340,000 compounds, 0.083% hits. AID 504707;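 active means percent activation above the mean of all tested compounds plus 3 SD, cut at about 19% in these data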;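 further: higher means more PKAc released from R1A so a rise in polarization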
MsrA activ conf: confirmation of bovine methionine sulfoxide reductase A activators. purified bovine MsrA, absorbance read-out. activation, % at 10.6 µM. AID 602270. 1,000 compounds, 12% hits. shares compounds with bovine MsrA act; in the data active means activation above about 4%;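 further: enzyme coupled to thioredoxin and thioredoxin reductase with NADPH; 0% = vehicle wells and 100% = reference activator wells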
An asterisk follows results filed as active; . = not tested or not shown. Compounds with a hit are over-represented: about 1.1% of the library has one in this group of screens.

SMILES | MsrA inhibitor | PKA-R2B act | bovine MsrA act | PKA-R1A activ | MsrA activ conf
CC(C)c1[nH]nc2c1C(c1cccc(C(F)(F)F)c1)N(Cc1ccccc1)C2=O (centres undefined) | 1 | . | . | . | .
CC(c1nnnn1C1CCCCC1)N(Cc1ccccc1)Cc1cccnc1 (centres undefined) | 1 | -8 | 11* | -5 | 1
CCN(CC)CCn1c2c(c(SCC(=O)Nc3nc4ccc(C)cc4s3)nc1=O)CCC2 | 0 | 0 | 7.9* | 10 | -1
COc1ccc2ccccc2c1/C=N/NC(=O)c1cccc(C)c1 | 2 | 0 | 9.4* | 1 | -1
COC(=O)[C@]12C[C@H](CC(=O)NCC3CCCCC3)C(=O)N(Cc3ccccc3)C1=C[C@H](C(C)C)O[C@@H]2C1CC1 | 0 | . | . | . | .
O=C(Nc1nnc(-c2ccco2)o1)c1ccc(S(=O)(=O)N2CCCC2)cc1 | 2 | 2 | 16* | -2 | -2
CCOc1ccc(C(O)(c2ccccc2)C(CN2CCCC2)c2ccccc2)cc1 (centres undefined) | 0 | 6 | -3 | -1 | .
CCS(=O)(=O)Nc1cccc(-c2cn3c(n2)SCC3)c1 | -1 | 1 | 7.7* | 3 | 1
COc1ccc2oc(=O)c(C(=O)NCCc3ccc(OC)c(OC)c3)cc2c1 | -1 | 5 | 7.7* | 6 | 2
CCCC(C)C(=O)NC1CCCCN(C)C1=O (centres undefined) | 0 | . | . | . | .
COC(=O)CCS(=O)(=O)c1cc(Cl)ccc1Cl | 1 | 2 | 8.3* | 2 | 0
CCOC(=O)C(=O)N(C)c1c(CC)nc2c(OCCC3CCCCC3)cccn12 | 0 | . | 8.2* | . | 1
O=C(C[C@@H]1C[C@@H]2c3cc(NC(=O)c4ccc5c(c4)OCO5)ccc3O[C@@H]2[C@@H](CO)O1)NCc1cccnc1 | 1 | . | . | . | .
COc1ccc(OC)c(/C=N\NC(=O)c2ccc(-c3ccccc3)cc2)c1 | 1 | -4 | -5 | 2 | .
CC1(Oc2cccc(F)c2)CCN(Cc2ccc(-c3ccccn3)cc2)C1 (centres undefined) | 0 | . | 1 | . | .
COc1ccc(CC(=O)N2CCCc3ccccc32)cc1OC | -1 | -4 | 9.6* | -16 | -3
CCOC(=O)CSc1ncnc2c1nnn2-c1ccc(F)cc1 | 0 | -1 | -3 | -7 | .
O=C1N/C(=N\N=C\c2cccs2)SC1Cc1ccc(Cl)c(Cl)c1 (centres undefined) | 1 | 5 | -5 | -11 | .
COC(=O)[C@]12C[C@H](CC(=O)NCc3ccc(OC)c(OC)c3)C(=O)N(CCC3=CCCCC3)C1=C[C@H](COCc1ccccc1)O[C@@H]2C | 0 | . | . | . | .
Cn1c(=O)c2nc(SCCO)n(C)c2n(C)c1=O | 1 | -3 | 8.4* | 5 | -3
CCCN1CCN(C(=O)c2noc3c2COc2ccc(C)cc2-3)CC1 | 0 | 4 | 8.0* | -5 | -2
CCOc1ccccc1OCCCNCc1ccco1 | 0 | 1 | 13* | -2 | -1
CN(C)c1ccc(/C=N/NC(=O)c2cccc(C(=O)N/N=C/c3ccc(N(C)C)cc3)n2)cc1 | -1 | 0 | -3 | -1 | .
CCC(=O)N(C1=C(NC(C)C)C(=O)c2ccccc2C1=O)C(C)C | 1 | 3 | -8 | 0 | .
Cc1[nH]c(-c2ccc(F)cc2)cc1C(=O)N1CCN(c2ccc(Cl)cc2)CC1 | -1 | -8 | 8.3* | 3 | -1
SMILES | MsrA inhibitor | PKA-R2B act | bovine MsrA act | PKA-R1A activ | MsrA activ conf
Cc1cccc(NC2=C/C(=N/S(=O)(=O)c3cccs3)c3ccccc3C2=O)c1 | -1 | 1 | 0 | -2 | .
C=CCNC(=O)c1onc(CSc2ccccc2)c1C(=O)NCC=C | 0 | 4 | -3 | -1 | .
Cc1csc(N(C(=O)c2cccc(S(=O)(=O)N3CCCC3)c2)c2ccccc2)n1 | 0 | 6 | 15* | -7 | -3
COc1ccc(NC(=O)c2cc(-c3sc(NC(=O)c4ccccc4)nc3C)n(CCO)n2)cc1 | 2 | . | . | . | .
CC1(C2CC(=O)c3c(O)ccc(O)c3C2)OCCO1 (centres undefined) | 0 | 3 | -1 | 2 | .
O=C(NN1C(=O)c2cc(Br)ccc2NC1c1cc(Br)cc(Br)c1O)c1ccncc1 (centres undefined) | 0 | -14 | 8.9* | -7 | -4
O=C(C1CCN(S(=O)(=O)c2ccccc2F)CC1)N1CCc2ccccc21 | -2 | -9 | 8.8* | 1 | -1
COc1ccc(CN(Cc2cccnc2)S(=O)(=O)c2ccc(-n3cnnn3)c(OC)c2)cc1 | -1 | -2 | 8.1* | -17 | -1
CCN=C1NC(CCc2ccccc2)C(C(=O)OC)=C(C)N1Cc1ccc(C(F)(F)F)cc1 (centres undefined) | 0 | . | . | . | .
Cc1cccc2cc3cccc(C)c3nc12 | 0 | -2 | 8.9* | 10 | 0
Cc1ccc(C(N)=O)cc1S(=O)(=O)Nc1cccc(C)c1C | -1 | -5 | 16* | 4 | -4
